Screens (PubChem BioAssay)
TRb SRC2 PPI = disrupts binding of human TR beta to SRC2; TRbeta-SRC2 peptide binding, fluorescence polarization; receptor liganded with 1 µM T3; Potency, µM (doses to about 106 µM), actives largely listed as inhibitors; 0.065% of 280,000 active; AID 1469; P10828; further: nearly all actives have a fitted effect of over 50% in size
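Human TRb ligand-binding domain (0.6 uM) is mixed with 20 nM Texas Red SRC2 peptide and 1 uM T3; after compound addition and 5 hr at ambient temperature, polarization is measured and normalized to unbound and bound controls.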
TexasRed fluor = Texas Red fluorescence interference in TRb-SRC2 counter-screen; TRb/SRC2 Texas Red total fluorescence interference; Potency, µM (series often up to 106 µM); 0.29% of 280,000 active; AID 1479; active means well fitted curve in either direction with a large enough effect; inconclusive means small, poorly fitted or top-dose-only effect
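Human TRb ligand-binding domain at 0.6 uM with 20 nM Texas Red SRC2 peptide in Tris buffer containing 1 uM T3 and 5% DMSO, incubated with compound 5 h at ambient temperature. Total fluorescence (555/632 nm) calculated as parallel + 2 × perpendicular.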
Tau fibril ThT = inhibitors of human tau fibril formation, thioflavin T binding; P10636; recombinant tau K18 P301L, heparin-induced fibrillization, ThT fluorescence; Potency, µM (top dose mostly 57.4 µM), actives largely listed as inhibitors; 2.1% of 270,000 active; further: nearly all actives have a fitted effect of over 55% in size
Target sequence (P10636 561-689 P618L limits assumed): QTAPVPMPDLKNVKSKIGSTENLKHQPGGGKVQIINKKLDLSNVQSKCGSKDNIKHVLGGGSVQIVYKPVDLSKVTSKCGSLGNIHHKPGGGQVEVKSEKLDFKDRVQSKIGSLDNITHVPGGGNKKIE
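Heparin-induced (20 uM) aggregation of recombinant human K18 P301L tau, 15 uM unlabeled with 0.24 uM labeled, pH 7 acetate buffer, 6 hr at 37 C with compound. Fibrils quantified by 30 uM ThT fluorescence after 1 hr ambient incubation.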
Tau fluor cs = counter-screen for tau fibril formation inhibitors; Potency, µM (doses to about 57.7 µM); tau K18 P301L Alexa594 fluorescence, heparin fibrillization; AID 1463; 0.93% of 280,000 active; further: nearly all actives have a fitted effect of over 55% in size
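Human tau K18 P301L (15 uM unlabeled, 0.24 uM Alexa 594-labeled) in 100 mM sodium acetate pH 7 with 20 uM heparin, 6 hr at 37 C. ThT 30 uM added, 1 hr ambient; Alexa 594 FP and total fluorescence read at 555/632 nm.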
Tau fibril FP = tau fibrillization inhibition (FP). AID 1468. K18 P301L tau heparin fibrillization, Alexa594 FP, 6 h. P10636. 0.39% of 280,000 active. Potency, µM (titrated, usually from 57.7 µM), actives largely listed as inhibitors; further: nearly all actives have a fitted effect of over 55% in size
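Human K18 P301L fragment (15 uM unlabeled plus 0.24 uM Alexa 594-labeled) in 100 mM sodium acetate pH 7 with compound, aggregation induced by 20 uM heparin for 6 hr at 37 C. ThT (30 uM) added for 1 hr, then Alexa 594 FP read.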
GoLoco inh red = RGS12 GoLoco-Gai1 interaction inhibition; Gai1:RGS12 GoLoco peptide FP, rhodamine, 10 min; Potency, µM (series often up to 61.6 µM), usual class: inhibitors; 0.44% of 230,000 active; AID 880; active means well fitted inhibition curve with a large enough effect, not every such curve was filed as active; inactive means no such curve, though single readings can be large or run the other way; further: nearly all actives have a fitted effect of over 30% in size
Target sequence (P63096 whole entry, looked up): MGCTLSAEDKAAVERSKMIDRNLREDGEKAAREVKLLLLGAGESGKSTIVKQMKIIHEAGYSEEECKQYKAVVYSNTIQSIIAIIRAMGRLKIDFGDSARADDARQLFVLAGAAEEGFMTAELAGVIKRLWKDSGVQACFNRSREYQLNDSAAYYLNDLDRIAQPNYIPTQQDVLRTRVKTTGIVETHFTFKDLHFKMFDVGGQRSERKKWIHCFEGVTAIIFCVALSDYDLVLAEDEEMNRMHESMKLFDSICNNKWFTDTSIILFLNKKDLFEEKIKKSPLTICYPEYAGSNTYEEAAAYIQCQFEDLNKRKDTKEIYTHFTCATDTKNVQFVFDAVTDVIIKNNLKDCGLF
A number is an active result; 0 = inactive; ? = inconclusive; - = no result given; [ ] = another dose, or the depositor's remark. Most compounds without a hit are left out; they make up all but 3.2% or so of the library. Unless noted, the call rests on the fitted dose curve; in most records, active means well fitted curve in the direction sought with a large enough effect; inconclusive means small, poorly fitted or top-dose-only effect, or another doubt; inactive means no such curve, though single readings can be large; an effect the other way counts as inactive or inconclusive.

SMILES	TRb SRC2 PPI	TexasRed fluor	Tau fibril ThT	Tau fluor cs	Tau fibril FP	GoLoco inh red
CC(=O)NCCNc1ncnc2ccc(-c3cccc(NS(C)(=O)=O)c3)cc12	-	-	-	-	-	0
CC[C@H](C)[C@H](NC(=O)[C@H](CO)NC(=O)[C@H](CC(C)C)NC(=O)[C@H](CO)NC(=O)[C@@H]1CCCN1C(=O)[C@H](CC(N)=O)NC(=O)[C@@H](N)CC(=O)O)C(=O)N[C@@H](CC(=O)O)C(=O)N[C@@H](CC(C)C)C(=O)N[C@H](C(=O)N[C@@H](Cc1ccccc1)C(=O)N[C@@H](Cc1cnc[nH]1)C(=O)N[C@@H](CC(C)C)C(=O)N[C@@H](CC(C)C)C(=O)N[C@@H](CCCNC(=N)N)C(=O)N[C@H](C(=O)N[C@@H](CC(C)C)C(=O)N[C@@H](CC(C)C)C(=O)N[C@@H](CCC(=O)O)C(=O)N[C@@H](CC(C)C)C(=O)N[C@@H](C)C(=O)N[C@@H](CCCNC(=N)N)C(=O)N[C@H](C(=O)N[C@@H](CCC(N)=O)C(=O)N[C@@H](CO)C(=O)N[C@@H](CCC(N)=O)C(=O)N[C@@H](CCCNC(=N)N)C(=O)N[C@@H](CCC(=O)O)C(=O)N[C@@H](CCCNC(=N)N)C(=O)N[C@@H](C)C(=O)N[C@@H](CCC(=O)O)C(=O)N[C@@H](CCC(N)=O)C(=O)N[C@@H](CC(N)=O)C(=O)N[C@@H](CCCNC(=N)N)C(=O)N[C@H](C(=O)N[C@H](C(=O)N[C@@H](Cc1ccccc1)C(=O)N[C@@H](CC(=O)O)C(=O)N[C@@H](CO)C(=O)N[C@H](C(N)=O)C(C)C)[C@@H](C)CC)[C@@H](C)CC)[C@@H](C)O)[C@@H](C)O)[C@@H](C)O	0	0	-	-	-	-
CC1CCc2noc(NC(=O)c3ccccc3[N+](=O)[O-])c2C1 (configuration not stated)	0	22387µM[quencher]	?	?	0	-
O=C(O)CN1C(=O)/C(=C/C=C/c2ccccc2)SC1=S	0	0	11.2µM	0	0	0
O=C(O)c1cccc(NC2=C(N3CCOCC3)C(=O)c3ccccc3C2=O)c1	0	0	32µM	?	?	0
COC(=O)Cn1c(=O)c2c(n(Cc3ccccc3)c1=O)N/C(=C/c1ccc(Br)cc1)C2=O	0	0	16µM	?	0	0
Cc1cnc(C(=O)Nc2ccc(F)cc2)cn1	0	0	0	0	0	0
C(=N\Nc1nc2ccccc2[nH]1)/c1ccccc1	0	0	?	0	0	0
CCCCCCCCCCCCCCN(C)C	0	0	-	-	-	-
Cc1ccc(-c2[nH]c3ccccc3c2SCCNC(=O)c2cc3ccccc3oc2=O)cc1	0	0	?	8.9µM[quencher]	0	0
NC(C(=O)O)c1cc(O)cc(O)c1 (configuration not stated)	0	0	0	0	0	0
CCN(CC)c1ccc(NC(=O)c2sc3nc4c(cc3c2N)CN(C)CC4)cc1	0	0	1.3µM	?	?	-
CC(C)C[C@H](NC(=O)[C@H](Cc1ccccc1)C[C@@H](O)[C@H](Cc1ccccc1)NC(=O)OC(C)(C)C)C(=O)N[C@@H](Cc1ccccc1)C(N)=O	0	0	-	-	-	-
C[C@@]12CCC(=O)C=C1C=CC1C2CC[C@]2(C)C1CC[C@@]21CCC(=O)O1 (some centres not stated)	0	0	0	0	0	0
CCc1ccc(NC(=O)c2cc(S(=O)(=O)N3CCCCCC3)ccc2F)cc1	0	0	0	0	0	-
Cc1cc(=O)[nH]c2cc(O)ccc12	0	0	0	0	0	0
Cc1cc(Nc2cccc(C(F)(F)F)c2)nc2ccc(NC(=O)c3ccc(N(C)C)cc3)cc12	0	0	3.5µM	3.5µM[quencher]	0	-
COc1ccc(NC(=O)c2c(NCc3cccs3)sc3c2CCCCC3)c(OC)c1	0	0	25.1µM	?	?	-
COc1ccc(OC)c(NC(=O)Cn2cc(C(=O)c3ccc(Cl)cc3)c(=O)c3cc(OC)ccc32)c1	0	0	0	0	0	-
CCC(C(=O)OCC(=O)Nc1cccc(C(C)=O)c1)c1ccccc1 (configuration not stated)	0	0	0	0	0	0
N#[N+]c1ccc(Nc2ccccc2)cc1	-	-	-	-	-	0[14.2 µM]
COc1ccc(-c2csc(/C(C#N)=C(\O)CSc3nccn3C)n2)cc1OC	0	0	18µM	?	0	0
O=C(C[n+]1ccccc1)Nc1c(Cl)cc(Cl)cc1Cl	0	0	18µM	0	0	0
O=C(Nc1ccc(Cl)c(S(=O)(=O)Nc2ccccc2Cl)c1)c1cccs1	0	0	0	25µM[quencher]	?	0
COc1cccc(NC(=O)CN2C(=O)CSc3ccc(S(=O)(=O)N4CCCC4)cc32)c1	0	0	0	?	0	-
SMILES	TRb SRC2 PPI	TexasRed fluor	Tau fibril ThT	Tau fluor cs	Tau fibril FP	GoLoco inh red
Oc1ccc(C2Nc3cccc4cccc(c34)N2)c(O)c1	0	?	14.1µM	7.94µM[quencher]	?	0
O=[N+]([O-])c1ccc(-c2ccc(/C=N/c3c(-c4ccco4)nc4ccccn34)o2)cc1	0	0	2.82µM	?	0	0
Cc1ccc(CNC(=O)CSc2ncc(S(=O)(=O)c3ccc(Br)cc3)c(=O)[nH]2)cc1	0	0.398µM[quencher]	0	0	0	-
CC(=O)c1ccc(NC(=O)CN2C(=O)/C(=C/C=C/c3ccccc3)SC2=S)cc1	0	0	?	?	0	0
CN1CCN(C2=C(NS(=O)(=O)c3cccs3)C(=O)c3ccccc3C2=O)CC1	0	0	?	0	0	0
O=c1c(-c2c(O)cc(O)c3c(=O)cc(-c4ccc(O)cc4)oc23)c(-c2ccc(O)cc2)oc2cc(O)cc(O)c12	0	0	16µM	?	?	0
CC(C)OC(=O)c1c(-c2ccccc2)c(-c2ccccc2)nn(C)c1=O	0	0	0	0	0	-
CCn1c(C(=O)N2CCC(C(=O)NCCCSC3CCCCC3)CC2)cc2sccc21	0	0	?	0	0	0
